Assay results reported in PubChem BioAssay (NCATS).
Results filed as inconclusive are left out. Calls of active or inactive are those of the source. Calls follow the shape of the dose curve; as a rule, active = well fitted curve in the direction sought with a large enough effect; inconclusive = small, poorly fitted or top-dose-only effect, or another doubt; inactive = no such curve, though single readings can be large; an effect the other way counts as inactive or inconclusive.

Columns and labels:
CRL-7250 = normal cell line; experiment: Cytotoxic Profiling of Annotated Libraries Using Quantitative High-Throughput Screening (AID 1296008); conditions: Five cell lines viability, CellTiter-Glo ATP luminescence, 48-72 h; max response: active compounds read low; also: nearly all actives have a fitted effect of over 60% in size; also: potency is read from the fitted curve at half-maximal effect; as to max response: % is scaled to controls: 0 for no effect and ±100 for the full control effect
How it was run: (§1)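 Cytotoxicity was measured as CellTiter-Glo ATP luminescence, read after 10 min at room temperature. Compound treatment of the cells lasted 48 or 72 hr at 37 degrees Celsius in a qHTS format.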

HaCat [1] = experiment: as above; conditions: Five cell lines viability, CellTiter-Glo ATP luminescence, 48-72 h; max response: active compounds read low
How it was run: as §1

NIH3T3 [2] = experiment: as above; conditions: Five cell lines viability, CellTiter-Glo ATP luminescence, 48-72 h; max response: active compounds read low
How it was run: as §1

NIH3T3 [3] = experiment: qHTS assay to identify novel small-molecules to repurpose for Merkel cell carcinoma treatment (AID 1296009); conditions: MCC and control cell lines, CellTiter-Glo viability, 72 h; series mostly up to 44.8 µM; also: nearly all actives have a fitted effect of over 60% in size
How it was run: (§2)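 72 hr, 37 degree celsius; NPC 8-pt / MIPE 11-pt dose response; compound pinned in DMSO; CellTiter-Glo, 10 min RT, luminescence; normalized to no-cell and DMSO controls.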

CAOV3 = experiment: Primary qHTS to identify gynecologic anti-cancer compounds using libraries of approved drugs and bioactive compounds (AID 1345084); conditions: Gynecologic cancer cell panel viability, ATPlite luminescence, 48 h; series mostly up to 57.5 µM; also: % is scaled to controls: 0 for no effect and ±100 for the full control effect; nearly all actives have a fitted effect of over 55% in size
How it was run: (§3)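 Cell viability after 48 h drug treatment, ATPlite luminescence readout; five doses.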

CASKI = experiment: as above; conditions: Gynecologic cancer cell panel viability, ATPlite luminescence, 48 h; series mostly up to 57.5 µM
How it was run: as §3

Hek293T = experiment: as above; conditions: Gynecologic cancer cell panel viability, ATPlite luminescence, 48 h, control line for the selectivity index; series mostly up to 57.5 µM
How it was run: as §3

JEG-3 = experiment: as above; conditions: Gynecologic cancer cell panel viability, ATPlite luminescence, 48 h; series mostly up to 57.5 µM
How it was run: as §3

OV90 = experiment: as above; conditions: Gynecologic cancer cell panel viability, ATPlite luminescence, 48 h; series mostly up to 57.5 µM
How it was run: as §3

HACAT [4] = experiment: qHTS assay to identify novel small-molecules to repurpose for Merkel cell carcinoma treatment (AID 1296009); conditions: MCC and control cell lines, CellTiter-Glo viability, 72 h; at 44.8 µM (top of the series) unless noted; also: nearly all actives have a fitted effect of over 60% in size
How it was run: as §2

C33A = experiment: Primary qHTS to identify gynecologic anti-cancer compounds using libraries of approved drugs and bioactive compounds (AID 1345084); conditions: Gynecologic cancer cell panel viability, ATPlite luminescence, 48 h; series mostly up to 57.5 µM; also: % is scaled to controls: 0 for no effect and ±100 for the full control effect; nearly all actives have a fitted effect of over 55% in size
How it was run: as §3

Es-2 = experiment: as above; conditions: Gynecologic cancer cell panel viability, ATPlite luminescence, 48 h; series mostly up to 57.5 µM
How it was run: as §3

HeLa = experiment: as above; conditions: Gynecologic cancer cell panel viability, ATPlite luminescence, 48 h; series mostly up to 57.5 µM
How it was run: as §3

CO[C@H]1[C@@H](O)[C@H](O[C@H]2CC[C@@]3(C)C(CCC4C3CC[C@]35COC6(COC(=O)C6)C3CCC45O)C2)O[C@@H](C)[C@@H]1OC1OC(CO)C(OC2OC(CO)C(O)C(O)C2O)C(O)C1O (some centres not stated)
inactive: max response (HaCat [1]) -26.8% | outcome (NIH3T3 [2]) | outcome (NIH3T3 [3]) inactive [at 9.27 µM] | activity change, negative = cytotoxicity (CAOV3) -7.69% [at 11.6 µM] | activity change, negative = cytotoxicity (CASKI) -2.83% [at 11.6 µM] | activity change, negative = cytotoxicity (Hek293T) -29.3% [at 11.6 µM] | activity change, negative = cytotoxicity (JEG-3) 18.5% [at 11.6 µM] | activity change, negative = cytotoxicity (OV90) 16.3% [at 11.6 µM]
active: Potency (CRL-7250) 3.48 µM

C[C@]12CC[C@@H]3c4ccc(O)c(O)c4CC[C@H]3[C@@H]1CCC2=O
inactive: max response (CRL-7250) -7.43% | outcome (HaCat [1]) | max response (NIH3T3 [2]) -17.9% | outcome (HACAT [4]) | Potency (C33A) | Potency (CAOV3) | Potency (CASKI) | Potency (Es-2) | Potency (HeLa) | Potency (Hek293T) | Potency (JEG-3) | Potency (OV90)

CC(C)C[C@@H](C(=O)N[C@@H](Cc1ccc(OCc2ccccc2)cc1)C(=O)NC(C)(C)C)N(C)Cc1ccc(C(C)(C)C)cc1
inactive: max response (CRL-7250) -7.62% | outcome (HaCat [1]) | max response (NIH3T3 [2]) -5.54% | outcome (HACAT [4]) | Potency (C33A) | Potency (CASKI) | Potency (Es-2) | Potency (HeLa) | Potency (Hek293T) | Potency (JEG-3) | Potency (OV90)

Cc1nc(Nc2ccc(F)cc2)nc(N2CCc3ccccc3C2C)c1C (configuration not stated)
inactive: max response (CRL-7250) -9.52% | outcome (HaCat [1]) | max response (NIH3T3 [2]) -20.5% | outcome (HACAT [4]) | Potency (C33A) | Potency (CASKI) | Potency (Es-2) | Potency (HeLa) | Potency (Hek293T) | Potency (JEG-3) | Potency (OV90)

COc1cc2c(cc1-c1c(C)noc1C)ncc1[nH]c(=O)n(C(C)c3ccccn3)c12 (configuration not stated)
active: Potency (CRL-7250) 5.8 µM | Potency (NIH3T3 [2]) 7.31 µM
inactive: outcome (HaCat [1]) | outcome (HACAT [4]) | Potency (C33A) | Potency (CASKI) | Potency (Hek293T) | Potency (JEG-3)

COC(=O)c1cc(Br)cnc1N1CCC(NC2CCCCC2)C(O)C1 (configuration not stated)
inactive: outcome (CRL-7250) | max response (HaCat [1]) -7.79% | outcome (NIH3T3 [2]) | Potency (NIH3T3 [3]) | Potency (C33A) | Potency (CAOV3) | Potency (CASKI) | Potency (Es-2) | Potency (HeLa) | Potency (Hek293T) | Potency (JEG-3) | Potency (OV90)

COC(=O)CC(O)CC(O)/C=C/c1c(C)ccc2c1C(OC(C)=O)CC(C)C2 (configuration not stated)
active: Potency (CRL-7250) 4.04 µM
inactive: outcome (HaCat [1]) | outcome (NIH3T3 [2]) | outcome (HACAT [4]) | Potency (C33A) | Potency (CAOV3) | Potency (CASKI) | Potency (Es-2) | Potency (Hek293T) | Potency (JEG-3)

CN(C)C(CCOc1cccc2ccccc12)c1ccccc1 (configuration not stated)
inactive: max response (CRL-7250) -16.3% | outcome (HaCat [1]) | outcome (NIH3T3 [2]) | outcome (HACAT [4]) | Potency (C33A) | Potency (CAOV3) | Potency (CASKI) | Potency (Es-2) | Potency (HeLa) | Potency (Hek293T) | Potency (JEG-3)

CCN(CC)CCCS(=O)(=O)N[C@H](CCc1ccccc1)c1nc(Cc2ccc(Br)cc2)no1
inactive: max response (CRL-7250) -4.82% | outcome (HaCat [1]) | max response (NIH3T3 [2]) -16.9% | outcome (HACAT [4]) | Potency (C33A) | Potency (CAOV3) | Potency (CASKI) | Potency (Es-2) | Potency (HeLa) | Potency (Hek293T) | Potency (JEG-3) | Potency (OV90)

CC(C)(O)c1ccn2c(-c3ccc(F)c(-c4ccc(F)cc4C#N)c3)cnc2c1F
inactive: max response (CRL-7250) -19.9% | outcome (HaCat [1]) | max response (NIH3T3 [2]) -2.51% | outcome (HACAT [4]) | Potency (C33A) | Potency (CAOV3) | Potency (CASKI) | Potency (Es-2) | Potency (HeLa) | Potency (Hek293T) | Potency (JEG-3) | Potency (OV90)

O=C(NCc1nc2ccccc2c(=O)n1-c1ccc(F)cc1)Nc1ccc(Cl)c(C(F)(F)F)c1
inactive: outcome (CRL-7250) | outcome (HaCat [1]) | max response (NIH3T3 [2]) -1.1% | outcome (HACAT [4]) | Potency (C33A) | Potency (CAOV3) | Potency (CASKI) | Potency (Es-2) | Potency (HeLa) | Potency (Hek293T) | Potency (JEG-3) | Potency (OV90)

O=C(COc1ccc2ccccc2c1Br)Nc1cccnc1
inactive: max response (CRL-7250) -18.6% | outcome (HaCat [1]) | max response (NIH3T3 [2]) -5.04% | outcome (HACAT [4]) | Potency (C33A) | Potency (CAOV3) | Potency (CASKI) | Potency (Es-2) | Potency (HeLa) | Potency (Hek293T) | Potency (JEG-3) | Potency (OV90)

CCC(C)CNCC(=O)N1CCc2sccc2C1COc1cccc(C)c1 (configuration not stated)
inactive: max response (CRL-7250) -0.461% | max response (HaCat [1]) 1.97% | max response (NIH3T3 [2]) -25.4% | Potency (C33A) | Potency (CAOV3) | Potency (CASKI) | Potency (Es-2) | Potency (HeLa) | Potency (Hek293T) | Potency (JEG-3)

NC(N)=NC(=O)c1cnn(-c2cccc3ncccc23)c1C1CC1
inactive: max response (CRL-7250) -23.8% | max response (HaCat [1]) -2.12% | max response (NIH3T3 [2]) -11.3% | Potency (C33A) | Potency (CAOV3) | Potency (CASKI) | Potency (Es-2) | Potency (HeLa) | Potency (Hek293T) | Potency (JEG-3)
